# Results published in article PMC7862700, “An all-to-all approach to the identification of sequence-specific readers for epigenetic DNA modifications on cytosine”.
# Experiments:
# Assay in all cases: DAPPL (digital affinity profiling via proximity ligation, sequencing); 10 mM Tris-HCl pH 7.5, 50 mM NaCl, 1 mM DTT, 4% glycerol, room temperature, 30 min; GST-TFs on glutathione beads, 16-mer random dsDNA library, 0.1% formaldehyde crosslink after washing; high values mean tight binding
# FEV = target: T1, FEV (Homo sapiens, UniProt Q99581 1-238); conditions: protein: recombinant; tags: N-terminal GST; dsDNA, one strand shown
# T1 sequence: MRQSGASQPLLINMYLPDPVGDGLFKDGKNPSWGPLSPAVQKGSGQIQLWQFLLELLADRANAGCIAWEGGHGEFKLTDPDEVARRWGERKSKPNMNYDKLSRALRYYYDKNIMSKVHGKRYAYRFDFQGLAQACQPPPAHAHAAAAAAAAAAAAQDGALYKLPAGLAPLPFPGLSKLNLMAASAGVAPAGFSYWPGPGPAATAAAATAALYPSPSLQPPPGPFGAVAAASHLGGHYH
# In short: (§1)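 Human transcription factors were made in yeast as GST fusions, captured on glutathione beads and barcoded with DNA. With a tag-only sample included, the pool was incubated with 200 nmole of a random double-stranded 16-mer DNA library in Tris/NaCl/DTT/glycerol buffer at room temperature for 30 min, then crosslinked with 0.1% formaldehyde after washing, ligated by proximity, amplified and sequenced. For binding signal, each hexamer's read frequency for a factor is divided by its frequency for the tag-only sample.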
# ETV5 = ETV5 (Homo sapiens, UniProt P41161 1-510); conditions: protein: recombinant; tags: N-terminal GST; dsDNA, one strand shown
# ETV5, sequence (P41161 whole entry): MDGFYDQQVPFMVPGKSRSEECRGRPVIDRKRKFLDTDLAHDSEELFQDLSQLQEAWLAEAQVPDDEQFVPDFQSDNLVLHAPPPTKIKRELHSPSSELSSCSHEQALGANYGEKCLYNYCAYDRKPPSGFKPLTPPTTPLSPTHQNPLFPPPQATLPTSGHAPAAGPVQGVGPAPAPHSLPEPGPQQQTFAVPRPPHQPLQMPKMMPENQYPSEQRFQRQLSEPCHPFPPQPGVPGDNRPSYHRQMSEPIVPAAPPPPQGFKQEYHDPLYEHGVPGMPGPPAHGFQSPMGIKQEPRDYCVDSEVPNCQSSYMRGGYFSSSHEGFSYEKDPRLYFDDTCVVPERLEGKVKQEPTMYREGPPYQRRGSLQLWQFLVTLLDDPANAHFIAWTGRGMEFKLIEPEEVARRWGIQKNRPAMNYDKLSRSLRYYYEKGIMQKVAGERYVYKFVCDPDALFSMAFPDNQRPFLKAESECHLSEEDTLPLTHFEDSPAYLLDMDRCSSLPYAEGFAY
# In short: as §1
# HSF1 = HSF1 (Homo sapiens, UniProt Q00613 1-529); conditions: protein: recombinant; tags: N-terminal GST; chain copies: 3; dsDNA, one strand shown
# HSF1, sequence (Q00613 whole entry): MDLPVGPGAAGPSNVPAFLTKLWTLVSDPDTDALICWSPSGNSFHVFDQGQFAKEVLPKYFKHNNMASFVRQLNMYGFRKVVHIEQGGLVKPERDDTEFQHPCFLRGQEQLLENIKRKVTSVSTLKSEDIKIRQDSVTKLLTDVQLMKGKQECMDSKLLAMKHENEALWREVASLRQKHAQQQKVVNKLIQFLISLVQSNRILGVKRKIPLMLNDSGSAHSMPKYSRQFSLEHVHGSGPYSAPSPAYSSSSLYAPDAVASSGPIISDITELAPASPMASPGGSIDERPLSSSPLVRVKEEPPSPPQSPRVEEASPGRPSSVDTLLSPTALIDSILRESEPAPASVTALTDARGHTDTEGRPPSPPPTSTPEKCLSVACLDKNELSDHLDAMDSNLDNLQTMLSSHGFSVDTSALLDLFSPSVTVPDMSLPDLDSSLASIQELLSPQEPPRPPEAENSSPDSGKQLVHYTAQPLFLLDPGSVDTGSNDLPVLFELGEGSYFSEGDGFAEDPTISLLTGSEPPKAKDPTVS
# In short: as §1
# SPIC = target: T2, SPIC (Homo sapiens, UniProt Q8N5J4 1-248); conditions: protein: recombinant; tags: N-terminal GST; dsDNA, one strand shown
# T2 sequence: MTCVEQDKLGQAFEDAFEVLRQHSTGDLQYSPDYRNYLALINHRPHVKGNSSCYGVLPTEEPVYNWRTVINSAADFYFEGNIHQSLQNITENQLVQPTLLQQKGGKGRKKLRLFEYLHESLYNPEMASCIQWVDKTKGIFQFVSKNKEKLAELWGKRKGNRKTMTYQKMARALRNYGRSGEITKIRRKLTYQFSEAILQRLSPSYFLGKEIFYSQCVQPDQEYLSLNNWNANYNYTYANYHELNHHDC
# In short: as §1
# ELF4 = ELF4 (Homo sapiens, UniProt Q99607 1-663); conditions: protein: recombinant; tags: N-terminal GST; dsDNA, one strand shown
# ELF4, sequence (Q99607 whole entry): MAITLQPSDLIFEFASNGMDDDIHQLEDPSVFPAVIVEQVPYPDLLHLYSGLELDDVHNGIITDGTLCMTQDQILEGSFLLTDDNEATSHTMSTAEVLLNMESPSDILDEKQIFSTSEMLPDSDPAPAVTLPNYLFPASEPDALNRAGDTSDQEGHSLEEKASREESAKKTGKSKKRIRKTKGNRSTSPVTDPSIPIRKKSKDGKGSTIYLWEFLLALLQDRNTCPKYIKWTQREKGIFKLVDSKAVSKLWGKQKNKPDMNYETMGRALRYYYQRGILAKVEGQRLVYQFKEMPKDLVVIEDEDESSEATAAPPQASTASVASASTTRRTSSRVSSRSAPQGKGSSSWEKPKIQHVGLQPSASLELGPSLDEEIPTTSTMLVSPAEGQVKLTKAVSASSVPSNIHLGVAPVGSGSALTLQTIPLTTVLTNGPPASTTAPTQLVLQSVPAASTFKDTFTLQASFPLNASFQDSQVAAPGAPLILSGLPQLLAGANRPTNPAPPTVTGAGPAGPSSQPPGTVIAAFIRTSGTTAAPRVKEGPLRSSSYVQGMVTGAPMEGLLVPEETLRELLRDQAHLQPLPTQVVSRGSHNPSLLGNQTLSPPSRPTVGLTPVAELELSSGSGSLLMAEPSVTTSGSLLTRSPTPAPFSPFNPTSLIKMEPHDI
# In short: as §1
# ELK4 = target: T3, ELK4 (Homo sapiens, UniProt P28324-2 1-405); conditions: protein: recombinant; tags: N-terminal GST; dsDNA, one strand shown
# T3 sequence: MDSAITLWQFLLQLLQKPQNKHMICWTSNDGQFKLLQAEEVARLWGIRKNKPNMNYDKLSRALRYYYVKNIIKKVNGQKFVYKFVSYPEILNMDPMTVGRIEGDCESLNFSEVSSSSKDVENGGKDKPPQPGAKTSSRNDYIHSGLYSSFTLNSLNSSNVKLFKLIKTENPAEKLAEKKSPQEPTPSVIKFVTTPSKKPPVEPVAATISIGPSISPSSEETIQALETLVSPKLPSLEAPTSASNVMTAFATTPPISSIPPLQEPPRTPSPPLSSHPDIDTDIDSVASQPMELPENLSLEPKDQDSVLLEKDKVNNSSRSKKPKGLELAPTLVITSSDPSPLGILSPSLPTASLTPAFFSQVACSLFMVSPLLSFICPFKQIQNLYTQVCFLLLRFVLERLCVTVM
# In short: as §1
# ETV2 = target: T4, ETV2 (Homo sapiens, UniProt O00321 1-342); conditions: protein: recombinant; tags: N-terminal GST; dsDNA, one strand shown
# T4 sequence: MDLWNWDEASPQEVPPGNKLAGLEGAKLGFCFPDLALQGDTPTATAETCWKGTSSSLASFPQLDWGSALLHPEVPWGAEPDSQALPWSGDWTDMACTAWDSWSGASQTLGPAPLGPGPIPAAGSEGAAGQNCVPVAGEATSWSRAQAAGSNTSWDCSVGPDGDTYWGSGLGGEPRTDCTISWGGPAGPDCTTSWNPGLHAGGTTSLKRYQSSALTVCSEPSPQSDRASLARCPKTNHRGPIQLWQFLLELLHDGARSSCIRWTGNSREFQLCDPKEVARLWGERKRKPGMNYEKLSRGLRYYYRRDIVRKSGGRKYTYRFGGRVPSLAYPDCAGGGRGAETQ
# In short: as §1
# ELF3 = target: T5, ELF3 (Homo sapiens, UniProt P78545 1-371); conditions: protein: recombinant; tags: N-terminal GST; dsDNA, one strand shown
# T5 sequence: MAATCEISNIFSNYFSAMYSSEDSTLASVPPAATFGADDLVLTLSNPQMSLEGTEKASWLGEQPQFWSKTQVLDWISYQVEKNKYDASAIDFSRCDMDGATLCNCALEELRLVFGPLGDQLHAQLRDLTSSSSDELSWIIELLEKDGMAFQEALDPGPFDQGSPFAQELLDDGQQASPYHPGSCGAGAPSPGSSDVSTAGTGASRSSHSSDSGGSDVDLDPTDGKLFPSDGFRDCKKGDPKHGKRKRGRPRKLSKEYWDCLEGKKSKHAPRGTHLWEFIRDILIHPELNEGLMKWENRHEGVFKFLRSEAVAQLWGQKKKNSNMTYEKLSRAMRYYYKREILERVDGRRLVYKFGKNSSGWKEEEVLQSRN
# In short: as §1
# CRX = CRX (Homo sapiens, UniProt O43186 1-299); conditions: protein: recombinant; tags: N-terminal GST; dsDNA, one strand shown
# CRX, sequence (O43186 whole entry): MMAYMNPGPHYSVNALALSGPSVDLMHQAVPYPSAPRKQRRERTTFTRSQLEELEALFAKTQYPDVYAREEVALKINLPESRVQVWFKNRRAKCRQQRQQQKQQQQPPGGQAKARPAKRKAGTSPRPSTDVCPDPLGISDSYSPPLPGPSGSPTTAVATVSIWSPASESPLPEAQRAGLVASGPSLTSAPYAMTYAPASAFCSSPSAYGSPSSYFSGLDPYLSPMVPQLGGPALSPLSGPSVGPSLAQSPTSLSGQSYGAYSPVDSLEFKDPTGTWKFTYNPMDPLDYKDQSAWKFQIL
# In short: as §1
# ETV1 = ETV1 (Homo sapiens, UniProt P50549 1-477); conditions: protein: recombinant; tags: N-terminal GST; dsDNA, one strand shown
# ETV1, sequence (P50549 whole entry): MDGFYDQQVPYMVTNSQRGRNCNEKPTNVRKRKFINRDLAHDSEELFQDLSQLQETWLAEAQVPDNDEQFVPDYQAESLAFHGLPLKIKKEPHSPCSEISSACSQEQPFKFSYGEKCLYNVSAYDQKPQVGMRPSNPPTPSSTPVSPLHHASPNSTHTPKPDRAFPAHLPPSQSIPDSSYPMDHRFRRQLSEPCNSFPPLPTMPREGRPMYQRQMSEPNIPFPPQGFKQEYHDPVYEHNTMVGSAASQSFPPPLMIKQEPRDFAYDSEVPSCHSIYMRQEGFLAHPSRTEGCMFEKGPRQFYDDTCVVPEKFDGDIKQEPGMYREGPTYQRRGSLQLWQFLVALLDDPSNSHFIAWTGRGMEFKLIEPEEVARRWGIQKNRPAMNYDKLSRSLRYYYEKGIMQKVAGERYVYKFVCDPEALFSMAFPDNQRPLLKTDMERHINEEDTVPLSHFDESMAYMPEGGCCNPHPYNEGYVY
# In short: as §1
# ERF = target: T6, ERF (Homo sapiens, UniProt P50548 1-548); conditions: protein: recombinant; tags: N-terminal GST; dsDNA, one strand shown
# T6 sequence: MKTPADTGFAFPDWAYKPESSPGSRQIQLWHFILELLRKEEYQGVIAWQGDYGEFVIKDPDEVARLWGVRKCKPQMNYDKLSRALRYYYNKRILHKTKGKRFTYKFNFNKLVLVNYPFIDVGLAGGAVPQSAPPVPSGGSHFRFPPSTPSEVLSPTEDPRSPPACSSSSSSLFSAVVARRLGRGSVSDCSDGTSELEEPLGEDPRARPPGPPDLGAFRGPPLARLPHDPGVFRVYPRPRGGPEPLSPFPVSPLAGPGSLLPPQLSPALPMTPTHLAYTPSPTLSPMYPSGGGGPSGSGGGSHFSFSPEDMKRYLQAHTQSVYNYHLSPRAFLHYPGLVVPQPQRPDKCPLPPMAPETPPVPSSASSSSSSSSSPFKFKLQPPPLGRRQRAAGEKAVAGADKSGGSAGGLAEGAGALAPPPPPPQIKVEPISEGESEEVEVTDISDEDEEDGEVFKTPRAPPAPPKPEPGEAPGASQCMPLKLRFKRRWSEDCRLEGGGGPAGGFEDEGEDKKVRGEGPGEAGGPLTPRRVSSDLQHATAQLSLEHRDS
# In short: as §1
# ETV3L = target: T7, ETV3L (Homo sapiens, UniProt Q6ZN32 1-361); conditions: protein: recombinant; tags: N-terminal GST; dsDNA, one strand shown
# T7 sequence: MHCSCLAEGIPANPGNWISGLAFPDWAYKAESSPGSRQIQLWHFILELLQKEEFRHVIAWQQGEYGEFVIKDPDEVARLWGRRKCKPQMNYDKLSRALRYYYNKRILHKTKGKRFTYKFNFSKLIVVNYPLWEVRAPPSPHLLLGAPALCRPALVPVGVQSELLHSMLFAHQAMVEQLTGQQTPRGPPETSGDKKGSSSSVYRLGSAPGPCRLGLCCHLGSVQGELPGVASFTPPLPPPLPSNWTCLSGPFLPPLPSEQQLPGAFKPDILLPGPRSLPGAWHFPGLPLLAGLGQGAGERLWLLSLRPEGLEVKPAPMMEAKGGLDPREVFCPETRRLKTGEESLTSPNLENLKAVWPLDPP
# In short: as §1
# ETS2 = target: T8, ETS2 (Homo sapiens, UniProt P15036 1-469); conditions: protein: recombinant; tags: N-terminal GST; dsDNA, one strand shown
# T8 sequence: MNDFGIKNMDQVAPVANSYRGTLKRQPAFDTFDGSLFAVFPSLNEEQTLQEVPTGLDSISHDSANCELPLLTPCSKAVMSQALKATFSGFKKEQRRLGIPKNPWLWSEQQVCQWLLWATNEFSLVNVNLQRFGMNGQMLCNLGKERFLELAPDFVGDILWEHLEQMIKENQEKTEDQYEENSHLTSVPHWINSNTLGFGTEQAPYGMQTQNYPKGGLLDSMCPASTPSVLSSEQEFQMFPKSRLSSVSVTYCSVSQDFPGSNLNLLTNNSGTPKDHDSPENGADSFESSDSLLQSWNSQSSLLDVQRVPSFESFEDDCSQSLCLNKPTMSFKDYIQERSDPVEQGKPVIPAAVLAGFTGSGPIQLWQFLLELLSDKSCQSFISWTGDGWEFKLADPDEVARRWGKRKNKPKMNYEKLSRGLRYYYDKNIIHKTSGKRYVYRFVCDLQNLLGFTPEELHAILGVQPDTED
# In short: as §1
# SPDEF = target: T9, SPDEF (Homo sapiens, UniProt O95238 1-335); conditions: protein: recombinant; tags: N-terminal GST; dsDNA, one strand shown
# T9 sequence: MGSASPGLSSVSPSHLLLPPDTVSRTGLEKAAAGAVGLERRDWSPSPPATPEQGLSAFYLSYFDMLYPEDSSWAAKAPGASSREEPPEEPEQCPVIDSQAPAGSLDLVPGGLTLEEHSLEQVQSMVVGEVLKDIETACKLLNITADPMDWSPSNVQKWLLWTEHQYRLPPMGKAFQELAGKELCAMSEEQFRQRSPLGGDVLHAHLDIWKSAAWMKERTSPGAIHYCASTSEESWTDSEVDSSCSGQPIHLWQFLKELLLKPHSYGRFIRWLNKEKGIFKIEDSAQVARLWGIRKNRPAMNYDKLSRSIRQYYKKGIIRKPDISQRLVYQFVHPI
# In short: as §1
# ETV7 = target: T10, ETV7 (Homo sapiens, UniProt Q9Y603 1-341); conditions: protein: recombinant; tags: N-terminal GST; dsDNA, one strand shown
# T10 sequence: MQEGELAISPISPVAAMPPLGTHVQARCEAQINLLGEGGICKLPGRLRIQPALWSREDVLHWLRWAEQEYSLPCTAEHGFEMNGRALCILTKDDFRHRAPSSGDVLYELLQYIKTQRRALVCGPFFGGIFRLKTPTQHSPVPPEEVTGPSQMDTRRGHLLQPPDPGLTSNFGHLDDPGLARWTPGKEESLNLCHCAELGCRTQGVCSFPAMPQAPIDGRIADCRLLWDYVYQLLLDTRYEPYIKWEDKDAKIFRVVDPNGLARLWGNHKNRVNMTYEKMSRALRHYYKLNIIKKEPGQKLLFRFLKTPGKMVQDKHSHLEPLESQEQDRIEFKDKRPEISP
# In short: as §1
# ELF5 = target: T11, ELF5 (Homo sapiens, UniProt Q9UKW6-2 1-255); conditions: protein: recombinant; tags: N-terminal GST; dsDNA, one strand shown
# T11 sequence: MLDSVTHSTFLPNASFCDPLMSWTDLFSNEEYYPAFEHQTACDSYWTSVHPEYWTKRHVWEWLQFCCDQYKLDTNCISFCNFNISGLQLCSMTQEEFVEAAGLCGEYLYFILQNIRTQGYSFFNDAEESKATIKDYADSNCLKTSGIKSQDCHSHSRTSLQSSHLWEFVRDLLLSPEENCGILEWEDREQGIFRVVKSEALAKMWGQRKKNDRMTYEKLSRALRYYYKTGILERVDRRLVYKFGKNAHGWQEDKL
# In short: as §1
# ETV3 = target: T12, ETV3 (Homo sapiens, UniProt P41162-2 1-143); conditions: protein: recombinant; tags: N-terminal GST; dsDNA, one strand shown
# T12 sequence: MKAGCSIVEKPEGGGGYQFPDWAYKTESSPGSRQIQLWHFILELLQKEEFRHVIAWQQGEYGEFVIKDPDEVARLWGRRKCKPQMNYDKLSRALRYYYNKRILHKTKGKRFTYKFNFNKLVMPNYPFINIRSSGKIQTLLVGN
# In short: as §1
# ETV6 = ETV6 (Homo sapiens, UniProt P41212 1-452); conditions: protein: recombinant; tags: N-terminal GST; dsDNA, one strand shown
# ETV6, sequence (P41212 whole entry): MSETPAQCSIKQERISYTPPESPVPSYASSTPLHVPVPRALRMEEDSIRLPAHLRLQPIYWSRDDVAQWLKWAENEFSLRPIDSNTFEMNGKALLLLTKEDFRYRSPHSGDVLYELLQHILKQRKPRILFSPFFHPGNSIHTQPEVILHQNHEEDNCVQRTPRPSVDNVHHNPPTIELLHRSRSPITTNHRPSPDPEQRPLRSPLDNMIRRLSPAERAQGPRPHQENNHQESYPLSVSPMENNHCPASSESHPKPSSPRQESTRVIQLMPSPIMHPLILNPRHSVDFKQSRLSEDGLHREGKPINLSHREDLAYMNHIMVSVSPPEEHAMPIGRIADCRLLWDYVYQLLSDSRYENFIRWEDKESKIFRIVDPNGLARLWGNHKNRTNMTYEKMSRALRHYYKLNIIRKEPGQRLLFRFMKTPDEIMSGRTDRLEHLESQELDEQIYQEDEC
# In short: as §1
sequence,measurement,setting,value
TGGCCT,binding signal,FEV,"1.54 fold enrichment (6-mer frequency, TF over GST control)"
same,binding signal,ETV5,"1.4 fold enrichment (6-mer frequency, TF over GST control)"
same,binding signal,HSF1,"1.32 fold enrichment (6-mer frequency, TF over GST control)"
same,binding signal,SPIC,"1.26 fold enrichment (6-mer frequency, TF over GST control)"
same,binding signal,ELF4,"1.51 fold enrichment (6-mer frequency, TF over GST control)"
same,binding signal,ELK4,"1.53 fold enrichment (6-mer frequency, TF over GST control)"
same,binding signal,ETV2,"1.46 fold enrichment (6-mer frequency, TF over GST control)"
same,binding signal,ELF3,"1.47 fold enrichment (6-mer frequency, TF over GST control)"
same,binding signal,CRX,"1.31 fold enrichment (6-mer frequency, TF over GST control)"
same,binding signal,ETV1,"1.27 fold enrichment (6-mer frequency, TF over GST control)"
same,binding signal,ERF,"1.38 fold enrichment (6-mer frequency, TF over GST control)"
same,binding signal,ETV3L,"1.37 fold enrichment (6-mer frequency, TF over GST control)"
same,binding signal,ETS2,"1.32 fold enrichment (6-mer frequency, TF over GST control)"
same,binding signal,SPDEF,"1.42 fold enrichment (6-mer frequency, TF over GST control)"
same,binding signal,ETV7,"1.42 fold enrichment (6-mer frequency, TF over GST control)"
same,binding signal,ELF5,"1.33 fold enrichment (6-mer frequency, TF over GST control)"
same,binding signal,ETV3,"1.35 fold enrichment (6-mer frequency, TF over GST control)"
same,binding signal,ETV6,"1.5 fold enrichment (6-mer frequency, TF over GST control)"
